Source: PubChem BioAssay (NCI)
About 79,000 compounds went through this panel and 15% of them were active in at least one assay; those are over-represented in the sample as a whole. Calls of active or inactive are those of the source. Cut-off read from the data, not from the text of the source: active = growth inhibition above about 70%; inactive = the rest.

How the values were obtained:
[1] = NCI Yeast Anticancer Drug Screen. Data for the rad50 strain (AID 155);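 note: 0% = growth of vehicle-only cultures of the same strain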; settings: S. cerevisiae rad50 strain growth inhibition; at 50.0 µM; hits give high values
Summary of the method: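 Genetically altered yeast (DNA repair pathway); compound treatment; growth inhibition vs vehicle ctrl.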

[2] = NCI Yeast Anticancer Drug Screen. Data for the mec2-1 strain (AID 157); settings: S. cerevisiae mec2-1 strain, at 50.0 µM, hits give high values
Summary of the method: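 Each compound was tested on mec2-1 yeast, a strain altered in DNA damage repair or cell cycle control. Growth inhibition is reported relative to vehicle.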

[3] = NCI Yeast Anticancer Drug Screen. Data for the sgs1 mgt1 strain (AID 161);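 note: 0% = growth of cultures given vehicle only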; settings: S. cerevisiae sgs1 mgt1 strain, at 50.0 µM, hits give high values
Summary of the method: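 Mutant yeast exposed to compound; growth scored against vehicle-only wells.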

[4] = NCI Yeast Anticancer Drug Screen. Data for the cln2 rad14 strain (AID 165);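 note: 0% = growth equal to vehicle treated cultures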; settings: S. cerevisiae cln2 rad14 strain, at 50.0 µM, hits give high values
Summary of the method: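 Test compounds were added to cln2 rad14 yeast cultures; inhibition of growth was then determined by comparison with vehicle treatment.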

[5] = NCI Yeast Anticancer Drug Screen. Data for the bub3 strain (AID 167); settings: S. cerevisiae bub3 mutant strain, at 50.0 µM, hits give high values
Summary of the method: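 Yeast carrying a defined mutation is treated with each compound, and growth is compared with that of vehicle-exposed cells to give inhibition.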

[6] = NCI Yeast Anticancer Drug Screen. Data for the mlh1 rad18 strain (AID 175); settings: S. cerevisiae mlh1 rad18 strain growth inhibition; at 50.0 µM; hits give high values
Summary of the method: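 Inhibition values reflect reduced growth of mutant yeast versus vehicle-treated controls following compound exposure; the mutations affect DNA damage repair.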

Measured: growth inhibition

CCOC(=O)CCC(=O)N(CC)CC
inactive: [1] 8.7% | [2] 16.6% | [3] 16.4% | [4] 9.9% | [5] -10.9% | [6] -13%

CSC(=N)N1N=C2c3ccccc3CC[C@@H]2[C@@H]1c1ccccc1
inactive: [1] -0.1% | [2] -7.3% | [3] -18.9% | [4] 38% | [5] -10.8% | [6] -18.4%

Oc1ccc(Cl)cc1/C=N\N=C\c1cc(Cl)ccc1O
inactive: [1] -50.3% | [2] -1.1% | [3] 5.75% | [4] -36.1% | [5] 3.15% | [6] 8.85%

CCN(CC)CCOCCO
inactive: [1] -8.6% | [2] -16% | [3] -0.65% | [4] 11.7% | [5] 0.95% | [6] -2.15%

COc1ccc(C2C(C#N)=C(N)NC(=O)C2C(N)=O)cc1 (stereo not drawn)
inactive: [1] -12.6% | [2] -11.8% | [3] -16.8% | [4] -0.1% | [5] -4.05% | [6] -19.4%

CC(O)COc1ccccc1Cl (stereo not drawn)
inactive: [1] 5.2% | [2] -2% | [3] 16.5% | [4] -46.9% | [5] -0.4% | [6] 6.85%

O=C(N[C@@H](CCl)[C@H](Cl)c1ccc([N+](=O)[O-])cc1)c1ccc([N+](=O)[O-])o1
active: [1] 85.3% | [2] 76.2% | [3] 93.3% | [4] 83.7% | [5] 87.3% | [6] 92.8%

Cc1cccc(O)c1O
inactive: [1] 25.2% | [2] 0.15% | [3] 23.1% | [4] -0.2% | [5] 16.8% | [6] 20.4%

CCOC(=O)Oc1ccc(C(=O)NCCC(C)C)cc1OCC
inactive: [1] -11.8% | [2] -10.3% | [3] -8.1% | [4] -69.2% | [5] 25.8% | [6] -6.8%

CC1C2CC(C(C3C(=O)C4CC3C(C)(C)C4C)C2=O)C1(C)C (stereo not drawn)
inactive: [1] -13.1% | [2] -26.1% | [3] -43.2% | [4] -1% | [5] -27.4% | [6] -32.1%

COC(=O)Cc1cc(=O)c2cc(C)ccc2[nH]1
inactive: [1] 0.9% | [2] 3.6% | [3] -2.7% | [4] -29.6% | [5] -13.9% | [6] -1.15%

O=C(c1ccccc1)C(C(c1ccccc1)N1CCOCC1)N1CCOCC1 (stereo not drawn)
inactive: [1] -19.1% | [2] 2.2% | [3] -4.55% | [4] -9.45% | [5] -5.7% | [6] 0.65%

CCN1CCCC(Nc2nc(Nc3ccc(Cl)c(Cl)c3)nc3ccc(Cl)cc23)C1 (stereo not drawn)
active: [1] 99.2% | [2] 99.7% | [3] 99.7% | [4] 99.5% | [5] 99.4% | [6] 99.5%

Cc1ccccc1NCC#N
inactive: [1] -23.9% | [2] -26% | [3] -19.2% | [4] -15.2% | [5] 10% | [6] -11.6%

C=CCn1c(C23CC4CC(CC(C4)C2)C3)n[nH]c1=S
inactive: [1] 27.6% | [2] 37.7% | [3] -8.45% | [4] 19.2% | [5] 3.55% | [6] -26.3%

NNC(=O)C(=O)Nc1nccs1
inactive: [1] 0.65% | [2] 0.85% | [3] 2.05% | [4] 6.95% | [5] -5.3% | [6] -4.6%

Fc1nc(F)nc(-c2c3ccccc3c3n2CCS3)n1
inactive: [1] 1.65% | [2] 14.1% | [3] 9.1% | [4] 15.3% | [5] 4.7% | [6] 7.2%

O=C1CC2CCC(C1)S2=O (stereo not drawn)
inactive: [1] 19.6% | [2] -10.5% | [3] 17.5% | [4] 23% | [5] 12.8% | [6] 18.5%

NC(=O)CC(N)=O
inactive: [1] 6.1% | [2] -5.1% | [3] -2.35% | [4] 9.4% | [5] 1.25% | [6] 4.6%

COc1ccccc1CC(=O)O
inactive: [1] 27.9% | [2] 2.15% | [3] 16.4% | [4] 17.3% | [5] -1.85% | [6] 0.05%

CCc1ccc(O)c(CN2CCN(Cc3cc(CC)ccc3O)CC2)c1
inactive: [1] -2.85% | [2] -15.7% | [3] 20.5% | [4] -18.4% | [5] -4.8% | [6] 17.1%

CC1=NN(c2ccccc2)C(=O)/C1=C1\SC(c2ccccc2)(c2ccccc2)c2ccccc21
inactive: [1] -29.4% | [2] 0.9% | [3] 1.8% | [4] 7.95% | [5] 23.2% | [6] -30.4%

CCCCCCCCCCCCC(Br)C(=O)OCC (stereo not drawn)
inactive: [1] 7.55% | [2] -7.6% | [3] 16.1% | [4] -5.2% | [5] -6.6% | [6] 3.95%

CCOc1ccccc1NC(=O)Nc1cccc2ccccc12
inactive: [1] -3.5% | [2] 3.75% | [3] 3.65% | [4] -22.3% | [5] -6.8% | [6] -15.4%

N#Cc1c(F)c(F)c(Oc2c(F)c(F)c(F)c(F)c2F)c(F)c1Oc1c(F)c(F)c(F)c(F)c1F
inactive: [1] -1.1% | [2] 11% | [3] -11.8% | [4] 9% | [5] -0.3% | [6] 5.8%

O=Nc1c(-c2ccccc2)nnc(-c2ccccc2)c1N=O
inactive: [1] -24.9% | [2] 6.95% | [3] -0.3% | [4] -54.8% | [5] 34.7% | [6] -6.2%

CC(C(O)c1ccccn1)[N+](=O)[O-] (stereo not drawn)
inactive: [1] -11.4% | [2] 1.55% | [3] -7.1% | [4] -21.1% | [5] -10.7% | [6] -3.4%

CN(C)C(=O)C1(C)CC2CCC1C2 (stereo not drawn)
inactive: [1] -2.25% | [2] -15.3% | [3] -8.65% | [4] 13.9% | [5] 2.8% | [6] -0.75%

CCOc1ncc(C(O)c2ccc(C)cc2)c(OCC)n1 (stereo not drawn)
inactive: [1] -1.05% | [2] -11.1% | [3] -3.75% | [4] -52.6% | [5] 1.4% | [6] -9.8%

Cc1ccc(O)c(C(=O)CCCC(=O)c2cc(C)ccc2O)c1
inactive: [1] -4.6% | [2] 7.9% | [3] 7.7% | [4] 12.5% | [5] -8.3% | [6] 4.35%

O=c1[nH]c2cc(Cl)ccc2nc1/C=C(\O)c1ccc2ccccc2c1
inactive: [1] 27.2% | [2] -5.2% | [3] -6.3% | [4] -3.85% | [5] -16.6% | [6] 25.4%

CC12CC(O)C(C=C1c1ccccc1)C2(C)C (stereo not drawn)
inactive: [1] -7.55% | [2] -0.95% | [3] 0.85% | [4] -14% | [5] -13.1% | [6] 1.45%

COc1cc(Nc2cnc3cc(N)ccc3n2)cc(OC)c1OC
inactive: [1] -16.8% | [2] -33.8% | [3] -31.2% | [4] -16.2% | [5] -9.65% | [6] -45.5%

Cc1cccc(-c2nc3sc(-c4cccc(C)n4)nc3s2)n1
inactive: [1] -9.7% | [2] 3.05% | [3] -13.3% | [4] -29.6% | [5] 4.05% | [6] -16.3%

CCOC(=O)/C(=C/c1cc(OC)ccc1OC)P(=O)(OCC)OCC
inactive: [1] 6.05% | [2] -12.9% | [3] -17.6% | [4] -25.1% | [5] 4.65% | [6] -0.9%

N#CCCC1(c2ccccc2)CCC/C(=C/c2ccccc2)C1=O (stereo not drawn)
inactive: [1] 11.8% | [2] 14.1% | [3] 1.7% | [4] 7.1% | [5] 17.4% | [6] 3%

Nc1ccc(S(=O)(=O)/N=C(\NS(=O)(=O)c2ccc(N)cc2)c2ccccc2)cc1
inactive: [1] 15.7% | [2] 0.65% | [3] 12.2% | [4] 16.2% | [5] 5.85% | [6] 1.45%

COc1ccc(-n2c(=O)c(N=Nc3ccccc3)c(O)n(-c3ccccc3OC)c2=S)cc1
inactive: [1] 39.5% | [2] -13.6% | [3] 40.5% | [4] -13.7% | [5] 8.95% | [6] 15.3%
